Assay results as given in PubChem BioAssay.
Active and inactive are the calls of the source. Unless noted, how the calls were made is not given here.

Legend:
[1] = compound effects on lung adenocarcinoma cell viability – A549, calcein-AM fluorescence, 48 h, basal, profiling panel (AID 1162); conditions: higher = more signal; further: test concentration not given here
[2] = compound effects on differentiated 3T3-L1 adipocyte viability – cell-based, 3T3-L1 adipocytes, calcein-AM fluorescence, 48 h, basal, profiling panel (AID 1163); conditions: 3T3-L1 adipocytes viability, higher = more signal; further: test concentration not given here
[3] = compound effects on hepatocellular carcinoma cell viability – HepG2, calcein-AM fluorescence, 48 h, basal, profiling panel (AID 1164); conditions: higher = more signal; further: test concentration not given here
[4] = compound effects on multiple myeloma cell viability – MM1S, calcein-AM fluorescence, 48 h, basal, profiling panel (AID 1165); conditions: higher = more signal; further: test concentration not given here
[5] = calcein-AM signal in unstimulated myeloma cells – cell-based, calcein-AM fluorescence, 48 h, PK04 Diversity Set, profiling panel (AID 1166); conditions: higher = more signal; RPMI8226 myeloma viability, calcein-AM fluorescence, 48 h unless noted;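 further: cells grown under basal conditions without added stimulus; test concentration not given here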
[6] = JC-1 mitochondrial signal, unstimulated HepG2 cells – cell-based, JC-1 fluorescence, 24 h, 100 nL compound, profiling panel (AID 1167); conditions: HepG2 mitochondrial potential, higher = more signal; further: test concentration not given here
[7] = JC-1 mitochondrial signal, unstimulated adipocytes – cell-based, JC-1 fluorescence, 3T3-L1 adipocytes, 24 h, 100 nL compound, profiling panel (AID 1168); conditions: JC-1 mitochondrial fluorescence; higher = more signal, called active from +8 up or from −8 down unless noted; further: test concentration not given here
[8] = JC-1 mitochondrial signal, unstimulated myeloma cells – cell-based, JC-1 fluorescence, RPMI8226, 24 h, 100 nL compound, profiling panel (AID 1169); conditions: higher = more signal; RPMI8226 myeloma, JC-1 mitochondrial potential fluorescence, 24 h unless noted; further: test concentration not given here
[9] = JC-1 mitochondrial signal, unstimulated MM1S myeloma – cell-based, JC-1 fluorescence, 24 h, 100 nL compound, profiling panel (AID 1170); conditions: MM1S mitochondrial potential, higher = more signal; further: test concentration not given here
[10] = resazurin metabolic signal in A549 cells – cell-based, resazurin fluorescence, 24 h, PK04 Diversity Set, profiling panel (AID 1171); conditions: A549 viability; higher = more signal, called active from +8 up or from −8 down unless noted; further: test concentration not given here
[11] = resazurin metabolic signal in HepG2 cells – cell-based, resazurin fluorescence, 24 h, PK04 Diversity Set, profiling panel (AID 1172); conditions: HepG2 viability, higher = more signal; further: test concentration not given here
[12] = budding yeast growth changes without added modifier – OD600, strain BY4716, 24 h, basal condition, primary screen (AID 1173); conditions: S. cerevisiae BY4716 growth, OD600, 24 h; higher = more signal, called active from +8 up or from −8 down unless noted
[13] = viability profiling in MM1S myeloma cells – cell-based, resazurin fluorescence, basal, 24 h, PK04 Diversity Set, profiling panel (AID 1174); conditions: higher = more signal, called active from +8 up or from −8 down unless noted; further: test concentration not given here
[14] = molecular target: Dihydroorotate dehydrogenase (quinone), mitochondrial (Plasmodium falciparum (isolate 3D7)) (UniProt Q08210); experiment: inhibition of P. falciparum DHODH – biochemical, C-terminal His tag, absorbance 600 nm, primary screen (AID 1175); conditions: PfDHODH enzyme, DCIP absorbance 600 nm; higher = more signal, called active from +8 up or from −8 down unless noted;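 further: recombinant parasite enzyme with a five histidine tag at its C terminus; test concentration not given here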
Chain of Dihydroorotate dehydrogenase (quinone), mitochondrial (Plasmodium falciparum (isolate 3D7)) (Q08210 whole entry, looked up): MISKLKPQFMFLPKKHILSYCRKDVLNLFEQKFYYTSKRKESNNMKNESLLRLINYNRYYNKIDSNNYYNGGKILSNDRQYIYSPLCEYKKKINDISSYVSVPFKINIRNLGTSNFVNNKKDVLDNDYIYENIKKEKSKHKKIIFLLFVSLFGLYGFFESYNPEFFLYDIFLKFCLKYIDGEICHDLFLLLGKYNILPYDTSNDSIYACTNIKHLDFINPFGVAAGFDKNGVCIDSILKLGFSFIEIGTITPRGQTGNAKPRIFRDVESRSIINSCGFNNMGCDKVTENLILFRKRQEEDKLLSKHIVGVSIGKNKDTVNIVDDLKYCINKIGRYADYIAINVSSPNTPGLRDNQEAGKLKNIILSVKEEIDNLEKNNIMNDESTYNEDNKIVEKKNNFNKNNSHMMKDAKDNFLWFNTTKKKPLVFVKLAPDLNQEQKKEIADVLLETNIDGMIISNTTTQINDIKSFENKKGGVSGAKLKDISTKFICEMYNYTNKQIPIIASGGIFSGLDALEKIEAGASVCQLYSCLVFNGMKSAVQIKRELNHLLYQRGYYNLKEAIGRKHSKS

[15] = inhibition of PAO1 biofilm formation – strain PAO1, LB-PBS medium, absorbance 600 nm, primary screen (AID 1176); further: test concentration not given here; conditions: P. aeruginosa PAO1 growth/biofilm, A600, 12 h; higher = more signal
[16] = growth modulation of vineyard yeast isolate – strain RM11-1a, OD600, basal, 24 h, primary screen (AID 1177);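 further: cultures grown under basal conditions with no added stressor; test concentration not given here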; conditions: S. cerevisiae RM11-1a growth, OD600, 24 h; higher = more signal, called active from +8 up or from −8 down unless noted
[17] = growth of efflux-deficient E. coli DRC39 – strain DRC39, OD650, 24 h, E. coli filamentation inducers, primary screen (AID 1178);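 further: growth measured as culture turbidity by optical density at 650 nm; test concentration not given here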; conditions: E. coli DRC39 acrAB; higher = more signal, called active from +8 up or from −8 down unless noted
[18] = growth of efflux-deficient E. coli DRC39 – strain DRC39, OD650, 48 h, E. coli filamentation inducers, primary screen (AID 1179);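 further: screen aims at cell division blockers that make cells filament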; conditions: E. coli DRC39 delta-acrAB growth, higher = more signal, called active from +8 up or from −8 down unless noted
[19] = viability profiling in RPMI8226 myeloma cells – cell-based, resazurin fluorescence, basal, 24 h, PK04 Diversity Set, profiling panel (AID 1180); conditions: higher = more signal; RPMI8226 viability, resazurin fluorescence, 24 h unless noted;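 further: RPMI8826 multiple myeloma cell line at 5000 cells per well; test concentration not given here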
[20] = molecular target: E3 ubiquitin-protein ligase XIAP (Homo sapiens) (UniProt P98170); experiment: small molecules binding XIAP protein – biophysical, small-molecule microarray, fluorescence 635 nm, primary screen (AID 1181); conditions: higher = more signal;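 further: score merges 667 nm emission and signal to noise over triplicate slides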
Chain of E3 ubiquitin-protein ligase XIAP (Homo sapiens) (P98170 whole entry, looked up): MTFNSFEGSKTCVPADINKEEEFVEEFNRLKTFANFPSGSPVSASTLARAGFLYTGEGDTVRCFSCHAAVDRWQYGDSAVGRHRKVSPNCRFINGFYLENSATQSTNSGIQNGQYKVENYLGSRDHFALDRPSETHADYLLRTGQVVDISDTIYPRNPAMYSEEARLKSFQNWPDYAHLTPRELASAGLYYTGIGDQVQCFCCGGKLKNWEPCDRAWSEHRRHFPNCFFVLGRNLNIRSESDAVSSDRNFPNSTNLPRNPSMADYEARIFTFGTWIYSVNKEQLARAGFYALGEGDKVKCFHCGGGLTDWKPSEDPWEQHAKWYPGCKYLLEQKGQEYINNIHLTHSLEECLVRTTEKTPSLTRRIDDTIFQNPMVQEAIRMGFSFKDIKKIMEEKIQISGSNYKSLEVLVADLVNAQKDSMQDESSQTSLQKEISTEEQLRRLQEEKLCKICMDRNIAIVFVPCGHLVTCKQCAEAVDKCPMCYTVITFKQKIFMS

In the case of CCCc1cc2c(n1Cc1cccc(Cl)c1)C(C)C1CN(C(=O)c3ccccc3)C(C)(C(=O)OC)C21 (stereo not given), the z-score [1] is reported as -1.22, the z-score [2] is reported as -0.278 and the z-score [3] is reported as 0.101. It also gave a z-score [4] of -2.71, a z-score [5] of -4.69 and a z-score [6] of 1.4. For the same compound, the z-score [7] was -1.82 (inactive), the z-score [8] was -0.795 and the z-score [9] was -1.61. For the same compound, the z-score [10] was -0.474 (inactive), the z-score [11] was -1.04 and the z-score [12] was 0.773 (inactive). The z-score [13] was -1.7 (inactive), the composite z-score [14] was -0.403 (inactive) and the z-score [15] was 0.619 (inactive). For the same compound, the z-score [16] was 0.616 (inactive), the z-score [17] was -0.423 (inactive) and the z-score [18] was -0.0676 (inactive). It also gave a z-score [19] of -1.56 and a composite z-score [20] of 0.621.
In the case of CN1CCC(c2ccc(CO)cc2)=CC1c1cccs1 (stereo not given), the z-score [1] is reported as 0.368, the z-score [2] is reported as -0.393 and the z-score [3] is reported as -0.153. The z-score [4] was -2.81, the z-score [5] was -0.157 and the z-score [6] was -1.28. For the same compound, the z-score [7] was -0.581 (inactive), the z-score [8] was 0.554 and the z-score [9] was -0.277. For the same compound, the z-score [10] was -0.103 (inactive), the z-score [11] was -0.792 and the z-score [12] was -1.01 (inactive). The z-score [13] was -0.694 (inactive), the composite z-score [14] was 0.083 (inactive) and the z-score [15] was -0.329 (inactive). For the same compound, the z-score [16] was 1.13 (inactive), the z-score [17] was -0.543 (inactive) and the z-score [18] was -0.447 (inactive). For the same compound, the z-score [19] was -0.118 and the composite z-score [20] was 0.152.
For COC(=O)[C@@]1(Cc2ccccc2)[C@H]2c3cc(C(=O)N(C)C)[nH]c3C[C@H]2CN1C(=O)c1ccccc1, the z-score [1] was -1.08, the z-score [2] was -0.0276 and the z-score [3] was -0.78. It also gave a z-score [4] of 0.047, a z-score [5] of -0.458 and a z-score [6] of -0.592. For the same compound, the z-score [7] was -0.562 (inactive), the z-score [8] was 0.816 and the z-score [9] was -0.807. For the same compound, the z-score [10] was 0.121 (inactive), the z-score [11] was -0.154 and the z-score [12] was 0.887 (inactive). The z-score [13] was -0.693 (inactive), the composite z-score [14] was -0.434 (inactive) and the z-score [15] was 0.0944 (inactive). For the same compound, the z-score [16] was 0.439 (inactive), the z-score [17] was -0.513 (inactive) and the z-score [18] was 0.0889 (inactive). The z-score [19] was -0.57 and the composite z-score [20] was 0.215.
CN1CCc2nc(CO)c(CO)cc2C1 showed a z-score [1] of 1.18, a z-score [2] of 0.593 and a z-score [3] of 0.0749. For the same compound, the z-score [4] was -1.02, the z-score [5] was 0.672 and the z-score [6] was 0.302. The z-score [7] was -0.23 (inactive), the z-score [8] was 0.38 and the z-score [9] was 1.04. For the same compound, the z-score [10] was 0.515 (inactive), the z-score [11] was 0.328 and the z-score [12] was 1.31 (inactive). For the same compound, the z-score [13] was 0.692 (inactive), the composite z-score [14] was 0.693 (inactive) and the z-score [15] was -0.188 (inactive). The z-score [16] was 1.18 (inactive), the z-score [17] was 0.0008 (inactive) and the z-score [18] was -0.019 (inactive). It also gave a z-score [19] of 1.42 and a composite z-score [20] of -0.144.
In the case of COC(=O)[C@H]1[C@H](c2ccccc2)C(=O)[C@]2(O)c3ccccc3O[C@@]12c1ccccc1, the z-score [1] is reported as 0.594, the z-score [2] is reported as 0.833 and the z-score [3] is reported as -0.0328. For the same compound, the z-score [4] was 0.391, the z-score [5] was 0.001 and the z-score [6] was 0.338. For the same compound, the z-score [7] was -0.113 (inactive), the z-score [8] was 0.289 and the z-score [9] was -0.0594. The z-score [10] was -1.73 (inactive), the z-score [11] was -0.514 and the z-score [12] was -2.2 (inactive). The z-score [13] was -0.417 (inactive), the composite z-score [14] was -1.36 (inactive) and the z-score [15] was 0.711 (inactive). For the same compound, the z-score [16] was -1.43 (inactive), the z-score [17] was 0.401 (inactive) and the z-score [18] was -1.04 (inactive). The z-score [19] was -0.865 and the composite z-score [20] was 0.17.
In the case of O=P(c1ccccc1)(c1ccccc1)N1CC2(CC2)CC(O)(c2ccccc2)C1 (stereo not given), the z-score [1] is reported as -1.76, the z-score [2] is reported as -0.388 and the z-score [3] is reported as -1.15. For the same compound, the z-score [4] was -0.183, the z-score [5] was -0.475 and the z-score [6] was -0.846. For the same compound, the z-score [7] was -0.654 (inactive), the z-score [8] was 0.232 and the z-score [9] was -0.372. The z-score [10] was -0.488 (inactive), the z-score [11] was -0.561 and the z-score [12] was 0.12 (inactive). For the same compound, the z-score [13] was -1.03 (inactive), the composite z-score [14] was -0.001 (inactive) and the z-score [15] was 0.315 (inactive). For the same compound, the z-score [16] was 0.445 (inactive), the z-score [17] was -0.32 (inactive) and the z-score [18] was 0.158 (inactive). The z-score [19] was -1.22 and the composite z-score [20] was 0.143.
With CCc1cc2c(nc1CC)CCN(CCC(C)=NOC)C2 the z-score [1] was 0.151, the z-score [2] was 0.504 and the z-score [3] was 0.0911. The z-score [4] was 0.69, the z-score [5] was -2.14 and the z-score [6] was 2.55. The z-score [7] was -1.37 (inactive), the z-score [8] was 1.07 and the z-score [9] was 0.196. The z-score [10] was -0.521 (inactive), the z-score [11] was -0.64 and the z-score [12] was -0.37 (inactive). For the same compound, the z-score [13] was 0.0324 (inactive), the composite z-score [14] was 0.273 (inactive) and the z-score [15] was 0.0738 (inactive). The z-score [16] was 0.246 (inactive), the z-score [17] was -0.983 (inactive) and the z-score [18] was -2.63 (inactive). It also gave a z-score [19] of 0.0393 and a composite z-score [20] of -0.0773.
In the case of OCc1ccc(C2=CC(c3cccs3)N(Cc3cccc(OC(F)(F)F)c3)CC2)cc1 (stereo not given), the z-score [1] is reported as 1.08, the z-score [2] is reported as 0.314 and the z-score [3] is reported as -0.65. It also gave a z-score [4] of -2.61, a z-score [5] of -0.633 and a z-score [6] of -2.28. The z-score [7] was 0.0997 (inactive), the z-score [8] was -0.0311 and the z-score [9] was 0.518. The z-score [10] was 0.439 (inactive), the z-score [11] was -0.0049 and the z-score [12] was -1.22 (inactive). For the same compound, the z-score [13] was -0.126 (inactive), the composite z-score [14] was -4.15 (inactive) and the z-score [15] was -0.223 (inactive). For the same compound, the z-score [16] was -0.449 (inactive), the z-score [17] was 0.301 (inactive) and the z-score [18] was -0.544 (inactive). For the same compound, the z-score [19] was 0.341 and the composite z-score [20] was -0.192.
